This note sets out measurements from the supplement of paper PMC11001985.

A number with no mark means an inactive call.

Chain of UniProt P19338 (P19338 whole entry): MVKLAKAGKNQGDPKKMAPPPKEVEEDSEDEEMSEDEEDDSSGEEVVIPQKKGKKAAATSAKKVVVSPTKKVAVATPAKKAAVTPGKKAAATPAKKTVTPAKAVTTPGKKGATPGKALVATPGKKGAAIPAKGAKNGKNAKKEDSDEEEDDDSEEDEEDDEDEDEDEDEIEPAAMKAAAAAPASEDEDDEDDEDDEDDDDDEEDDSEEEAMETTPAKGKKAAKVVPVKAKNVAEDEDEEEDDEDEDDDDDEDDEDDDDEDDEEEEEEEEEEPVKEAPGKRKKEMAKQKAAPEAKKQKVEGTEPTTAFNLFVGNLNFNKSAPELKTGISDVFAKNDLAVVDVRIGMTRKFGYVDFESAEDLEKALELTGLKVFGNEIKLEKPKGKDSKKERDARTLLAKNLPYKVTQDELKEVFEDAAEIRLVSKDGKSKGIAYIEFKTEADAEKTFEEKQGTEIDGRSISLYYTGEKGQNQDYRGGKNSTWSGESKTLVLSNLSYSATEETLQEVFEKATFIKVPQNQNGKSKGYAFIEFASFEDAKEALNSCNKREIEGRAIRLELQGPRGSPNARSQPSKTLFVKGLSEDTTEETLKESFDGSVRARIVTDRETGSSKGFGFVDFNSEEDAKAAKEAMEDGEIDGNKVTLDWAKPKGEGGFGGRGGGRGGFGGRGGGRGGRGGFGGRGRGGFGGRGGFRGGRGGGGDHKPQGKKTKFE
Chain of UniProt P14625 (P14625 whole entry): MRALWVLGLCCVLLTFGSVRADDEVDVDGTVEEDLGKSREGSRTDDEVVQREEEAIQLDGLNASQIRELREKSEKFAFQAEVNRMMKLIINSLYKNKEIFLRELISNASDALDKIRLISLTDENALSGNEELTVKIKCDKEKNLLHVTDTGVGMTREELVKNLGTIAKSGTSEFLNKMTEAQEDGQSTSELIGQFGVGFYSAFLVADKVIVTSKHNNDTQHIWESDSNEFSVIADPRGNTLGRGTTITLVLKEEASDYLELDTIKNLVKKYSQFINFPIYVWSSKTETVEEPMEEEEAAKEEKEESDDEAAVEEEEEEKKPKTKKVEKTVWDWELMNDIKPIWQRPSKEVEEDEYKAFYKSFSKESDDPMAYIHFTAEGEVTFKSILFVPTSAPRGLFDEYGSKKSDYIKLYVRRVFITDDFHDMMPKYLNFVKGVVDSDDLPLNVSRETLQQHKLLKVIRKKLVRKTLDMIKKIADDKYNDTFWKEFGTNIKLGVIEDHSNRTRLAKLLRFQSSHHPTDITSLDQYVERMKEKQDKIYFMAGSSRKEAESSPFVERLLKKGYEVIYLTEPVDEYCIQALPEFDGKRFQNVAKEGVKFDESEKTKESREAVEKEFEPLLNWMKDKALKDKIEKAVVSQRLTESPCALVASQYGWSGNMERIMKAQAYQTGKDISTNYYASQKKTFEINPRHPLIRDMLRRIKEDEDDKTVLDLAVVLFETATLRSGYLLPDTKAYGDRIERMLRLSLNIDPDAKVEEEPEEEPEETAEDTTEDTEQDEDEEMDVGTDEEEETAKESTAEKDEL
Chain of UniProt O75054 (O75054 whole entry): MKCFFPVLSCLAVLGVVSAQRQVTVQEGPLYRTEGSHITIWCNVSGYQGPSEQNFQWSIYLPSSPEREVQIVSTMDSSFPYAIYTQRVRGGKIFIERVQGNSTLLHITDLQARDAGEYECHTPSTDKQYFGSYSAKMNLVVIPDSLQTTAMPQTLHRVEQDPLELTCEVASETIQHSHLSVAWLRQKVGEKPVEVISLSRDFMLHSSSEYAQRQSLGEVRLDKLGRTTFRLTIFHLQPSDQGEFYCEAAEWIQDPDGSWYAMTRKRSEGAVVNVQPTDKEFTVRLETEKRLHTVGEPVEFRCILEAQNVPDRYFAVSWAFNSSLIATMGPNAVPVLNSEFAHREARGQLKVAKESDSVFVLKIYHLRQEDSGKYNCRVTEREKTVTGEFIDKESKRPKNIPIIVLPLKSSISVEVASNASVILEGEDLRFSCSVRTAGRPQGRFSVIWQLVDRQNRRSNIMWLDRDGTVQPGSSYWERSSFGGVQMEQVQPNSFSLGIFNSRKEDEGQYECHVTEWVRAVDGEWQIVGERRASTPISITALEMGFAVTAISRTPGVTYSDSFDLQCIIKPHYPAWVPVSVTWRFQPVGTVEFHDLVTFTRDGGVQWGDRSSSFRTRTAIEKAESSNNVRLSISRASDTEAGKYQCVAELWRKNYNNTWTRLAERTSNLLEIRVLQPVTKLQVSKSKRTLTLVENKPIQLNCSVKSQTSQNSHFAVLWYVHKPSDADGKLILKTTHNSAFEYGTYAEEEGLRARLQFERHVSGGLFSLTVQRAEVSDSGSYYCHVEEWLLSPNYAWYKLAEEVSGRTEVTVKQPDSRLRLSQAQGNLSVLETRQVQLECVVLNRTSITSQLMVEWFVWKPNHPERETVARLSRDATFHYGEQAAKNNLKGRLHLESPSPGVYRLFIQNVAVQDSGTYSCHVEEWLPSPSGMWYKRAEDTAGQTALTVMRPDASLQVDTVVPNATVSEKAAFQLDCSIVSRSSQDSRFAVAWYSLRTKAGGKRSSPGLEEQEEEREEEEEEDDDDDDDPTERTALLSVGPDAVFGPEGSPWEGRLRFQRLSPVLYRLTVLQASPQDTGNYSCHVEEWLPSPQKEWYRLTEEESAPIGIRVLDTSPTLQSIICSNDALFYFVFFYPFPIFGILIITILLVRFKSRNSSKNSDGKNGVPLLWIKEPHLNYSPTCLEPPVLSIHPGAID
Chain of UniProt P14866 (P14866 whole entry): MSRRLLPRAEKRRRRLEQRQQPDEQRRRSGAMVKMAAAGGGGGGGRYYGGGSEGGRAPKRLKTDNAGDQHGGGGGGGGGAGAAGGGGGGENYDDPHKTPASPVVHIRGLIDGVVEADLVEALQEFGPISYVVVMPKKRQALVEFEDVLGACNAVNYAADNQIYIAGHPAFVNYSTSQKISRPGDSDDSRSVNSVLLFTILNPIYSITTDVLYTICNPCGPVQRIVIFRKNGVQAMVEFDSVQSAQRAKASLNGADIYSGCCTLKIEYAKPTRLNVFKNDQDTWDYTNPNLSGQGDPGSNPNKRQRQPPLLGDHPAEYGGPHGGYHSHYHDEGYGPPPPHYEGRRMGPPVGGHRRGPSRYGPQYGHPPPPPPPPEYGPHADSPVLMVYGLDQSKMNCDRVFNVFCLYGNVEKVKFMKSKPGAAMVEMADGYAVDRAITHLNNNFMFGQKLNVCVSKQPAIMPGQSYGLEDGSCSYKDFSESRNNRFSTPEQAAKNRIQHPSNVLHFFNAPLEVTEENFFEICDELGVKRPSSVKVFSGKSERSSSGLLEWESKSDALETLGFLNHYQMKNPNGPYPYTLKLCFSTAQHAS
Chain of UniProt Q9Y5I4 (Q9Y5I4 whole entry): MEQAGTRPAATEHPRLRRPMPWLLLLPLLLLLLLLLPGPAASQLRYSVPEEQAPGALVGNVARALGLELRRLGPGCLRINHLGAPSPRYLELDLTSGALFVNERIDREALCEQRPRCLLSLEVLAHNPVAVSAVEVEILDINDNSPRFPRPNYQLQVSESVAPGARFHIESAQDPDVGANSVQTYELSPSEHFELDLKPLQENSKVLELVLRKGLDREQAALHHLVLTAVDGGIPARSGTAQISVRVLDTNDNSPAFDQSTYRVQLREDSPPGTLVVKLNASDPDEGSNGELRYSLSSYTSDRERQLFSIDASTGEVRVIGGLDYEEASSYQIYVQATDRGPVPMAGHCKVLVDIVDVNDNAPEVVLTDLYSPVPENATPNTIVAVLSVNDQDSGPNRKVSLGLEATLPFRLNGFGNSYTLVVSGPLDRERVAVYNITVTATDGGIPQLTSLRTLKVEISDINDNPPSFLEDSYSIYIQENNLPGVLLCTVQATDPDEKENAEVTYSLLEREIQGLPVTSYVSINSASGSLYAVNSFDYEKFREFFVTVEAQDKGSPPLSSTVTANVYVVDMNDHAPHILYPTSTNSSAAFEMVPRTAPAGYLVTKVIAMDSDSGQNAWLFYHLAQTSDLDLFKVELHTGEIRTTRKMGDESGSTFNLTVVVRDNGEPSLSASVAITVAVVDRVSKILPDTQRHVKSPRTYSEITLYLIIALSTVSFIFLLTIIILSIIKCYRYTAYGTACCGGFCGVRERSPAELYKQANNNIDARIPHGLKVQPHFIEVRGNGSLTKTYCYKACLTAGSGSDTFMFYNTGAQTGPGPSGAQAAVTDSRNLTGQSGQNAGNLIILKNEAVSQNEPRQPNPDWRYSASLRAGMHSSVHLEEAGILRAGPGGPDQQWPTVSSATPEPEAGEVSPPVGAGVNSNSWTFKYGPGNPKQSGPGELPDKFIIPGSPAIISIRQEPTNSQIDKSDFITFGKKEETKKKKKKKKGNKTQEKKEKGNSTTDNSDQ
Chain of UniProt P08727 (P08727 whole entry): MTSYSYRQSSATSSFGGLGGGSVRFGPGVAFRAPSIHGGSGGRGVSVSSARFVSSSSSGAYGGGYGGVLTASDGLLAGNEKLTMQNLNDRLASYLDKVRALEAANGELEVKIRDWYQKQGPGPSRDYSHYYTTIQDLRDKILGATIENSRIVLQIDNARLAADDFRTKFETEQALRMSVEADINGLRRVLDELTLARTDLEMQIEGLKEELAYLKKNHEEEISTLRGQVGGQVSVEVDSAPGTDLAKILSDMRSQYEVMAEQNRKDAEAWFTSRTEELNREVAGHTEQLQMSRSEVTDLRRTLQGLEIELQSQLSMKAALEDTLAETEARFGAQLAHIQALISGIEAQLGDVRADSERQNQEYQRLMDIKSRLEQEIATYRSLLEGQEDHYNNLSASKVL
Chain of UniProt P09972 (P09972 whole entry): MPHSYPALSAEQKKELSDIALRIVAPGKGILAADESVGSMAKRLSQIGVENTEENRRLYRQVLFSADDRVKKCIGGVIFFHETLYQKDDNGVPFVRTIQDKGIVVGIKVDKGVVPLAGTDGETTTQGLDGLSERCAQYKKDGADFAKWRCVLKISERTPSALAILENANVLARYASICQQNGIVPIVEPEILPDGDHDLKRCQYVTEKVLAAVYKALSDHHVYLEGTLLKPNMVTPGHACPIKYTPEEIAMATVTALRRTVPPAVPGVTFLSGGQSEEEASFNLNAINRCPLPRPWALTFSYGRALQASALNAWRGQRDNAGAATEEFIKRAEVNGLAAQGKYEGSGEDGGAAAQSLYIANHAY

Compound in this test: C#CCNC(=O)CCSSCCC(=O)NCCc1ccc(C=O)c(C=O)c1
The test can be described thus: lysine labeling ratio R10:1 (500 µM / 50 µM probe), SILAC-ABPP in living cells; higher = lower intrinsic lysine reactivity toward the probe, active = 2 or less. As to conditions: HeLa; probe concentrations 500 vs 50 µM. In outline: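 SILAC light and heavy living HeLa cells in PBS at room temperature were labelled with 50 µM or 500 µM of an alkyne-tagged, disulfide-linked lysine probe, with forward and reverse label swaps. Mixed lysates were clicked to biotin-azide, trypsin-digested, captured on neutravidin, DTT-released, alkylated and analysed by LC-MS/MS on a TIMS-TOF Pro. R is the filtered median high-probe/low-probe MS1 peptide ratio per lysine, then the median across forward and reverse replicates. Ratios are capped at 20.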
In the case of “TUBA1A (lysine site: K336) (UniProt Q71U36)”, the “lysine labeling ratio R10:1” value was 2 (active).
Consider “PTGES2 (lysine site: K225) (UniProt Q9H7Z7)”, for which the “lysine labeling ratio R10:1” value is 1.93 (active).
For the target “LRP8 (lysine site: K567) (UniProt Q14114)”, the “lysine labeling ratio R10:1” value was 1.53 (active).
To UniProt P62491 (lysine site: K179) belongs 2.31.
As to “RDX (lysine site: K371) (UniProt P35241)”, the “lysine labeling ratio R10:1” value was 1.33 (active).
On to “CCT4 (lysine site: K21) (UniProt P50991)”, for which the “lysine labeling ratio R10:1” value is 3.58.
To PVR (lysine site: K90) (UniProt P15151) belongs 3.33.
The value for “ITGAV (lysine site: K514) (UniProt P06756)” was 0.678 (active); that for “ALDOC (lysine site: K111) (UniProt P09972)” was 6.08; that for “NPR3 (lysine site: K456) (UniProt P17342)” was 0.78 (active).
“ATAD3B (lysine site: K281) (UniProt Q5T9A4)”: the “lysine labeling ratio R10:1” value is 12.6.
Take UniProt Q9Y5I4 (lysine site: K686): the “lysine labeling ratio R10:1” value was 5.99.
Turning to “FAT4 (lysine site: K1675) (UniProt Q6V0I7)”, the “lysine labeling ratio R10:1” value is 1.93 (active).
Consider “MYH9 (lysine site: K860) (UniProt P35579)”, for which the “lysine labeling ratio R10:1” value was 2.67.
In the case of “HNRNPL (lysine site: K269) (UniProt P14866)”, the “lysine labeling ratio R10:1” value is 2.23.
For the target “RPL22 (lysine site: K80) (UniProt P35268)”, the “lysine labeling ratio R10:1” value was 2.72.
For “RARS (lysine site: K60) (UniProt P54136)”, the “lysine labeling ratio R10:1” value is 3.02.
Regarding “GAPDH (lysine site: K334) (UniProt P04406)”, the “lysine labeling ratio R10:1” value is 5.36.
The value for “NCL (lysine site: K449) (UniProt P19338)” was 0.805 (active).
On to UniProt P0C0S5 (lysine site: K14), for which the “lysine labeling ratio R10:1” value is 1.12 (active).
The value for “TCP1 (lysine site: K272) (UniProt P17987)” was 2.44.
With “LDLR (lysine site: K603) (UniProt P01130)”, the “lysine labeling ratio R10:1” value is 1.19 (active).
As to “HSPG2 (lysine site: K4023) (UniProt P98160)”, the “lysine labeling ratio R10:1” value is 5.16.
To “HSP90B1 (lysine site: K633) (UniProt P14625)” belongs 3.03; to “HNRNPM (lysine site: K381) (UniProt P52272)”, 5.22.
Consider EZR (lysine site: K64) (UniProt P15311), for which the “lysine labeling ratio R10:1” value is 0.907 (active).
As to “ABCB1 (lysine site: K748) (UniProt P08183)”, the “lysine labeling ratio R10:1” value was 1.52 (active).
The value for “HSPA8 (lysine site: K328) (UniProt P11142)” was 3.91.
As for “RPS3 (lysine site: K62) (UniProt P23396)”, the “lysine labeling ratio R10:1” value was 3.22.
“ADGRG2 (lysine site: K592) (UniProt Q8IZP9)”: the “lysine labeling ratio R10:1” value is 2.37.
For CS (lysine site: K43) (UniProt O75390), the “lysine labeling ratio R10:1” value was 4.66.
Turning to “STMN1 (lysine site: K53) (UniProt P16949)”, the “lysine labeling ratio R10:1” value is 1.68 (active).
On to “PTPRF (lysine site: K1016) (UniProt P10586)”, for which the “lysine labeling ratio R10:1” value was 3.97.
For “BPTF (lysine site: K604) (UniProt Q12830)”, the “lysine labeling ratio R10:1” value was 8.91.
For the target UniProt P08727 (lysine site: K140), the “lysine labeling ratio R10:1” value is 2.21.
To UniProt Q8WXI7 (lysine site: K12309) belongs 6.26.
Regarding “TLN1 (lysine site: K1221) (UniProt Q9Y490)”, the “lysine labeling ratio R10:1” value was 1.89 (active).
In the case of “VTN (lysine site: K194) (UniProt P04004)”, the “lysine labeling ratio R10:1” value is 16.5.
Take UniProt Q9BSJ8 (lysine site: K197): the “lysine labeling ratio R10:1” value is 5.31.
Turning to “IGSF3 (lysine site: K279) (UniProt O75054)”, the “lysine labeling ratio R10:1” value was 2.5.
